Assay outcomes as filed in PubChem BioAssay.
An excerpt weighted towards active compounds, which were near 1.6% of everything screened.
PKA-R2B activ = activators of human PKA-R2B complex; PKA-R2B holoenzyme dissociation, Cy5-IP20 fluorescence polarization; R2B truncated from residue 108, S112A mutant; 0% DMSO only, 100% 113 µM cGMP; P22694+P31323; activation, % at 11.4 µM; hit rate 0.079% among 340,000;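 active = activation above a cutoff set at the mean over all compounds plus 3 SD, cut at about 18% in these data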;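 note: higher means more holoenzyme dissociation and a rise in polarization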
Target sequence (P31323 whole entry, looked up, other chains not shown, the tested form may be a part): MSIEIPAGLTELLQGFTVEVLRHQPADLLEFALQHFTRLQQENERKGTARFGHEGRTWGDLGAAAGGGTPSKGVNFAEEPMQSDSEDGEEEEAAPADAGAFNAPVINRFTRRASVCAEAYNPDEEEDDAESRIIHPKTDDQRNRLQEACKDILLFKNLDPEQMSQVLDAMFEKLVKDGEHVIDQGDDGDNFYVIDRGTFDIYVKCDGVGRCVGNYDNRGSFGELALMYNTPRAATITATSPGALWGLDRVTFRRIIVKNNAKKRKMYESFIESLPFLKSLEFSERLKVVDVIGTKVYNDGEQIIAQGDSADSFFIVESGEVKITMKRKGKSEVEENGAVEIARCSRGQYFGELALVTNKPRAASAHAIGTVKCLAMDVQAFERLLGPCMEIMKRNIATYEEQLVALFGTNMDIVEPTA
VLA-4 inh = inhibition in a human VLA-4 binding assay; hit rate 0.2% among 330,000; inhibition, % (about 7 µM as worked out from the volumes in the protocol); VLA-4 expressing cells, ligand binding flow cytometry; in the data active = inhibition above about 50%
CendR NRP1 mod = alters CendR peptide binding to human NRP-1. FAM-RPARPAR peptide binding to NRP-1, fluorescence polarization. inhibition, % at 25 µM. hit rate 0.85% among 360,000. AID 602438;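 active = inhibition or corrected inhibition above about 18%, plus a signal ratio from 0.5 to 1.5, limit read from the data, passing the limit was not always enough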
ATG4B inhibitor = blocks human ATG4B protease cleavage of LC3 substrate | Q9Y4P1 | ATG4B cleavage of LC3-PLA2, NBD-HPC fluorescence, 1 h | hit rate 0.51% among 340,000 | AID 504462 | inhibition, % at 8.33 µM; in the data active = inhibition above about 40%
PKA-R1A act = PKA-R1A complex activation; P00514+P68181; PKA-R1A dissociation, Cy5-IP20 fluorescence polarization; scaled: DMSO 0%, 113 µM cGMP 100%; activation, % at 11.4 µM; hit rate 0.083% among 340,000;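 active = percent activation above the mean of all tested compounds plus 3 SD, cut at about 19% in these data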;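 note: higher means more PKAc released from R1A so a rise in polarization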
An asterisk follows results filed as active; nt = no result given.

SMILES	PKA-R2B activ	VLA-4 inh	CendR NRP1 mod	ATG4B inhibitor	PKA-R1A act
COc1cccc(CNc2ncnc3ccc(-c4c(C)noc4C)cc23)c1	-6	-3	23	-1	6
CCCCN1C[C@H](C)[C@@H](CC(=O)NCc2ccccc2)C1=O	-16	15	3	0	-7
CCCc1c(O)c2ccccc2[nH]c1=O	-3	3	26*	-3	2
Cc1c(C(=O)/C=C/c2ccccc2F)c2cc(O)ccc2n1C	2	nt	-1	nt	3
COc1ccc(CC(=O)N2N=C(c3ccncc3)CC2(O)C(F)(F)F)cc1 (stereo not drawn)	-5	6	1	-10	1
CCOC(=O)c1cc2c(=O)n3ccccc3nc2n(CC2CCCO2)c1=NC(C)=O (stereo not drawn)	2	-1	-4	-10	6
COCC(=O)N[C@H]1CC[C@@H](CC(=O)OC)O[C@@H]1CO	nt	nt	3	nt	nt
CC(C)Nc1ncnc2c1ncn2[C@H]1CN(Cc2ccc(F)cc2)C[C@@H](CO)O1	nt	nt	-10	nt	nt
CC(=O)c1ccc(S(=O)(=O)Nc2ccccc2C(=O)NC2CC2)cc1	-4	-6	8	-2	-12
CCOc1cnc(-c2c(-c3c(Cl)cccc3Cl)noc2C)o1	-11	22	27*	-2	3
CCOC(=O)[C@]12Cc3c(cc(OC)c(OC)c3OC)[C@H]1N(Cc1ccccc1)C(=O)c1cc(OC)ccc12	nt	nt	4	nt	nt
O=C(Nc1ccc(F)cc1)C(c1cccc(F)c1)N1CCN(C(=O)c2ccco2)CC1 (stereo not drawn)	nt	nt	-9	nt	nt
CC(C)(C)OC(=O)N1CCN(C(=O)c2ncn(Cc3ccccc3)c2C(=O)N2CCN(C(=O)OC(C)(C)C)CC2)CC1	-7	10	5	-14	-1
CC(=O)c1ccc(OC(=O)CN2C(=O)c3ccccc3C2=O)cc1	2	-12	-4	-3	12
COC(=O)N[C@@H]1C[C@H]2[C@@H]3CC[C@H]4C[C@@H](OC)CC[C@]4(C)[C@H]3CC[C@]12C	-5	-14	28*	4	10
COC(=O)[C@@]12C[C@@H](CC(=O)NCCCCc3ccccc3)C(=O)N(Cc3ccc4c(c3)OCO4)C1=CCC(C)(C)C2	nt	nt	-2	nt	nt
COc1ccc(C(C)NC(=O)C2C(=O)NC3(C)CC2c2ccccc2O3)cc1 (stereo not drawn)	-8	15	-10	-2	-5
CC1(OC(=O)CCc2ccccc2)C(=O)C=C2C=C(c3ccc(C#N)cc3)N(C3CCCC3)C=C2C1=O (stereo not drawn)	-9	19	30*	-8	4
O=C(Nc1ccccc1N1CCOCC1)[C@@H]1O[C@H](CO)[C@H](O)[C@H](O)[C@H]1O	nt	nt	32*	nt	nt
O=C(C1CCN(c2ncnc3c2nc2n3CCCCC2)CC1)N1CCN(c2cccc(Cl)c2)CC1	1	-9	-1	47*	-7
COc1cccc(-c2ncc3ccccc3c2COC(=O)c2ccc(C(F)(F)F)cc2)c1	1	0	29*	-6	4
CCC/C(=N\NC(=O)c1ccco1)c1ccc(Cl)s1	-6	5	-17	-11	3
Cc1ccc(CN2CC(N3CCCC3)CS2(=O)=O)cc1 (stereo not drawn)	nt	nt	3	nt	nt
COc1ccc(C(=O)c2nccc3cc(OC)c(OC)cc23)cc1OC	-5	23	26*	1	3
Cc1cc(C)nc(NS(=O)(=O)c2ccc(NC(=O)c3nn(-c4ccccc4)ccc3=O)cc2)n1	-10	-4	7	-6	-2
SMILES	PKA-R2B activ	VLA-4 inh	CendR NRP1 mod	ATG4B inhibitor	PKA-R1A act
CCOC(=O)N1CCN(C(=O)c2ccc(CNS(=O)(=O)c3ccc(NC(C)=O)cc3)cc2)CC1	-9	-8	23*	-9	7
Cc1ccc(C2(c3noc(CN(C)Cc4cnn(C)c4)n3)CCCC2)cc1	-6	-6	34*	1	-2
CC12CCC(=O)C=C1CCC1C2CCC2(C)C1CC1C3C(=O)N(Cc4ccccc4)C(=O)C3CC(=O)C12 (stereo not drawn)	3	nt	-8	-3	-7
CCN(CC)c1ccc(NC2=C(Cl)C(=O)c3ccccc3C2=O)cc1	7	54*	36*	37	10
COc1ccc(-c2csc(NC(CO)c3nc4ccccc4n3CCCO)n2)cc1 (stereo not drawn)	-12	1	26*	-9	-5
COC(=O)COc1ccc(S(=O)(=O)N2CCN(c3ccc(OC)cc3)CC2)cc1	0	8	24*	-4	-3
COc1ccc(-c2sc3ccccc3c2/C=C/c2ccncc2)cc1	-4	4	14	-5	-1
CCCCC(O)(CCCC)C(=O)NN(C(=O)OC)c1ccccc1	-13	1	31*	0	-11
COCCN1C=C2C(=O)C(C)(OC(=O)C3CCCC3)C(=O)C(c3ccccc3)=C2C=C1CCCC(=O)OC (stereo not drawn)	-7	26	26*	-24	-6
O=[N+]([O-])c1cc(-c2csc(NCCc3nc4cc(Cl)c(Cl)cc4n3CCCO)n2)ccc1Cl	-2	-13	31*	8	2
CC(Oc1ccccc1Cl)C(=O)Nc1ccc(S(=O)(=O)N2CCCC2)cc1 (stereo not drawn)	-3	32	-2	-4	1
C[C@@H](C(=O)Nc1ccc(SC(F)F)cc1)N1C(=O)C2CCCCC2C1=O (stereo partly drawn)	-8	3	22*	-13	-1
COc1cccc(NC(=S)NNC(=O)Cn2nc([N+](=O)[O-])cc2C)c1	-12	-7	30*	9	2
CCOC(=O)N1CCN(C(=O)C2CCC(CNS(=O)(=O)c3ccc(Cl)cc3)CC2)CC1 (stereo not drawn)	-8	10	27*	-4	-11
CCN1c2ccccc2-c2nc3ccccc3n2C1c1ccccn1 (stereo not drawn)	1	6	39*	-3	-17
COc1ccc(NC(=O)c2cccc(-c3ccc(O)cc3)c2)cn1	4	-10	41*	-8	8
O=C(/C=C/c1ccco1)N/C(=C\c1ccccc1)C(=O)NCCc1nc2ccccc2[nH]1	-18	9	40*	-11	-7
C=CCOc1ccc(CNC(C)(C)C)cc1OC	-2	-1	24*	-2	-5
Cc1ccc(S(=O)(=O)CCC(=O)OCc2ccc(Cl)c(Cl)c2)cc1	-8	-13	-8	0	-9
Cc1c(C(=O)N2CCN(c3ncccn3)CC2)oc2c(Cl)cccc12	-3	4	-14	8	-4
Cc1ccc(Cl)cc1C1=CC(=O)C[C@H](c2ccc(F)cc2)C1	9	0	27*	-10	8
CCCc1c(-c2ccc(F)cc2F)ncn1Cc1cccc(-c2ccccc2)c1	nt	nt	8	nt	nt
Cc1ccc(NC2=CC(=O)C(=O)c3ccccc32)cc1	-14	10	3	-3	2
Cc1ccc(NC(=O)Nc2nnc(-c3ccncc3)s2)cc1C	-7	20	-9	-4	2
Cc1ccc(Nc2c(-c3ccccc3O)nc3ncccn23)cc1	-17	0	25*	-2	-12
Cc1ccc(CNC(=O)c2ccc(NS(=O)(=O)c3c(C)noc3C)cc2)cc1	-12	2	7	-5	1
